# Results from PubChem BioAssay (EPA / NIEHS).
# Several values for one entry are separate records, joined by “and”; a condition that tells them apart may be missing. Equal values may be shown once. Records with an inconclusive call do not appear. A structure can be active in one record and inactive in another. Activity calls are given as the source filed them. How the source made its calls, unless noted: active means hit-call score of the fitted dose curve at least 0.9, where 1 is the maximum; inconclusive means response in the unintended direction; inactive means score below 0.9.
# Columns and labels:
# [1] = test system: zebrafish Peroxisome Proliferator-activated Receptor gamma (PPARg), gene 557037; assay: ATG_zfPPARg_XSP2: Attagene TRANS-FACTORIAL Multi-Species (XSP2) HepG2 Assay for zebrafish Peroxisome Proliferator-activated Receptor gamma (PPARg) (AID 2283833);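 further: actives increase reporter signal over DMSO so AC50 reflects activation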
# Outline: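 HepG2 cells transiently transfected with GAL4-UAS reporter units expressing a zebrafish PPARg–GAL4 chimera; compound exposure 24 h. Reporter mRNA quantified by RT-PCR with fluorescent labelling and capillary electrophoresis; gain of signal fitted relative to DMSO baseline.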
# [2] = ATG_M_61_XSP2: Attagene TRANS-FACTORIAL Multi-Species (XSP2) HepG2 Assay for M61 Transcription Factor (Internal Marker) (AID 2283835; active means hit-call score of the fitted dose curve at least 0.9, where 1 is the maximum; inactive means score below 0.9;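 further: reporter mRNA of an internal background marker read by RT-PCR and capillary electrophoresis; active means a rise in signal above the DMSO baseline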)
# Outline: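 Transient MRTU transfection of human HepG2; 24 h chemical dosing with 3 nM 6-alpha-fluorotestosterone + 1.5 nM norgestrel added for AR stimulation. RNA isolated, RT, PCR, FAM-labelled, HpaI cut, CE read. Positive direction vs DMSO.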
# [3] = biological target: zebrafish Thyroid Hormone Receptor beta (TRb), thrb (gene 30607) (UniProt Q9PVE4); assay: ATG_zfTRb_XSP2: Attagene TRANS-FACTORIAL Multi-Species (XSP1) HepG2 Assay for zebrafish Thyroid Hormone Receptor beta (TRb) (AID 2283836);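 on AC50: potency for induction of reporter signal above DMSO so agonist direction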
# zebrafish Thyroid Hormone Receptor beta (TRb), thrb (gene 30607), sequence (Q9PVE4 whole entry, looked up, the tested form may be a part): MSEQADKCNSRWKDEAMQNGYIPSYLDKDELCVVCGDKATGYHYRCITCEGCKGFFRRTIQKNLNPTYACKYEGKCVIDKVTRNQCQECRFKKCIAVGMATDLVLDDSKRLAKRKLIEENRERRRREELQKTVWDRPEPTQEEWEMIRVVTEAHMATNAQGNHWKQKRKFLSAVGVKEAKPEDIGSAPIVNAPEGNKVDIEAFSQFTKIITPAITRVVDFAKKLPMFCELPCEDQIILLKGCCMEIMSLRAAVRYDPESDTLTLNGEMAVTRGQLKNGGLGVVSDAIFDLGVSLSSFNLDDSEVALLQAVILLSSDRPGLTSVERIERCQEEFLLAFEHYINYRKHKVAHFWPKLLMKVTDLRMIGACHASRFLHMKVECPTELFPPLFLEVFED
# Outline: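 Reporter transcripts measured by RT-PCR, 6-FAM labelling, HpaI digestion and capillary electrophoresis after 24 h chemical exposure. Human HepG2 cells carry an exogenous zebrafish TRb-GAL4 chimera; medium included 3 nM 6-alpha-fluorotestosterone plus 1.5 nM norgestrel.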
# [4] = biological target: human Thyroid hormone Receptor beta (TRb), THRB (gene 7068) (UniProt P10828); assay: ATG_hTRb_XSP2: Attagene TRANS-FACTORIAL Multi-Species (XSP2) HepG2 Assay for human Thyroid hormone Receptor beta (TRb) (AID 2283840);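 further: actives raise reporter mRNA so potency reflects agonist-like gain of signal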
# human Thyroid hormone Receptor beta (TRb), THRB (gene 7068), sequence (P10828 whole entry, looked up, the tested form may be a part): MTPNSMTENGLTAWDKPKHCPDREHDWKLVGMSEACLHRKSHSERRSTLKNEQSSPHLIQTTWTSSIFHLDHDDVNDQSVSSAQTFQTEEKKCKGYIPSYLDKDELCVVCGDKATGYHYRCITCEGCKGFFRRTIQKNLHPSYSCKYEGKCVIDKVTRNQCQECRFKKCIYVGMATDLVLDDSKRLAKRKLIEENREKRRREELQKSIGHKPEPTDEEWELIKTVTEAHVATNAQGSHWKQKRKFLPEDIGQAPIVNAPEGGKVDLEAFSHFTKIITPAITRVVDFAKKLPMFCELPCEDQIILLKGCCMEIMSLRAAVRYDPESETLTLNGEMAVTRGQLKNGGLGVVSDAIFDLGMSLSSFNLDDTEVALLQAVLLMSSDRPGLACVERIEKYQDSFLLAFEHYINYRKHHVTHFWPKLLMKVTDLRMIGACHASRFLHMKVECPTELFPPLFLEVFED
# Outline: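 HepG2 cells were transiently transfected with GAL4-UAS multiplexed reporter units expressing chimeric NR-Gal4 proteins, dosed 24 h; reporter mRNA was quantified by RT-PCR, fluorescent labeling, HpaI digestion and capillary electrophoresis, fitted for gain of signal versus DMSO.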
# [5] = biological target: Nuclear receptor subfamily 1 group I member 2 (Mus musculus) (UniProt O54915); assay: ATG_mPXR_XSP2: Attagene TRANS-FACTORIAL Multi-Species (XSP1) HepG2 Assay for mouse Pregnane X Receptor (PXR) (AID 2283831)
# Nuclear receptor subfamily 1 group I member 2 (Mus musculus), sequence (O54915 whole entry, looked up, the tested form may be a part): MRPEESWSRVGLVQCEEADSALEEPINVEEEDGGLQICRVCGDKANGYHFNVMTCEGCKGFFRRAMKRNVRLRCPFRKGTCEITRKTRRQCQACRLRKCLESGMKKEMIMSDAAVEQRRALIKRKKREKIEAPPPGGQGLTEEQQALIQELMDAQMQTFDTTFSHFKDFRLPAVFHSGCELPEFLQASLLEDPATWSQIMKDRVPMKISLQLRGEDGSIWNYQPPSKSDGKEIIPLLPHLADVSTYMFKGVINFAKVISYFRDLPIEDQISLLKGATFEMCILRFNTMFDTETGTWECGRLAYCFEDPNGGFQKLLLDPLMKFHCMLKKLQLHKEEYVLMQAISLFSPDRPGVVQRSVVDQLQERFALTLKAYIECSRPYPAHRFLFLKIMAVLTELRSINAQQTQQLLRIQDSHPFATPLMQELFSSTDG
# Outline: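 HepG2 cells transiently transfected with GAL4-UAS reporter units expressing chimeric NR-GAL4 proteins; reporter mRNA measured 24 h after dosing by RT-PCR with 6-FAM labelling and capillary electrophoresis, gain of signal relative to DMSO.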
# [6] = biological target: zebrafish Thyroid Hormone Receptor alpha (TRa), thraa (gene 30670) (UniProt Q98867); assay: ATG_zfTRa_XSP2: Attagene TRANS-FACTORIAL Multi-Species (XSP1) HepG2 Assay for zebrafish Thyroid Hormone Receptor alpha (TRa) (AID 2283832);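 further: actives raise zebrafish TRa-Gal4 reporter transcript above DMSO baseline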
# zebrafish Thyroid Hormone Receptor alpha (TRa), thraa (gene 30670), sequence (Q98867 whole entry, looked up, the tested form may be a part): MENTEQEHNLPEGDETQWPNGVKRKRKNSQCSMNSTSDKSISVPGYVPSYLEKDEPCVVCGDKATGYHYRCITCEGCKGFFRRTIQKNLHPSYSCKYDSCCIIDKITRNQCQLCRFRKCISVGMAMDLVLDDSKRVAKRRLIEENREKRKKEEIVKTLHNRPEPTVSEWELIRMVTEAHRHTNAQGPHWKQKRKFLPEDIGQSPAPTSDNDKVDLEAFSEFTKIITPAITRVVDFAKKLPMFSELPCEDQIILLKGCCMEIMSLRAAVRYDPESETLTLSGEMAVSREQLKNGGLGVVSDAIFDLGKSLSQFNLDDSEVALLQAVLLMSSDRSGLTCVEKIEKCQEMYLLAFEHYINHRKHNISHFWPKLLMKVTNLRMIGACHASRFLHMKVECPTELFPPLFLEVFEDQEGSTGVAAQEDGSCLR
# Outline: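 Chimeric zebrafish TRa-Gal4 activity read in transfected human HepG2 as GAL4-UAS reporter transcripts, 24 h post-dose, via RT-PCR with labeled primer extension and capillary electrophoresis. Medium also carries 3 nM 6-alpha-fluorotestosterone and 1.5 nM norgestrel; DMSO baseline.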
# [7] = test system: turtle Thyroid Hormone Receptor, alpha (TRa), gene 101949057; assay: ATG_trTRa_XSP2: Attagene TRANS-FACTORIAL Multi-Species (XSP1) HepG2 Assay for turtle Thyroid Hormone Receptor, alpha (TRa) (AID 2283834);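 further: hits raise reporter mRNA over the DMSO baseline so AC50 marks activators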
# Outline: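 HepG2 cells transiently transfected with multiplexed GAL4-UAS reporter units expressing chimeric NR-Gal4 proteins were dosed for 24 hours. Reporter mRNA was quantified by RT-PCR with 6-FAM labelling and capillary electrophoresis, gain of signal scored against DMSO.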
# [8] = ATG_XTT_Cytotoxicity_XSP2: Cytotoxicity Assessment in the Attagene TRANS-FACTORIAL Multi-Species (XSP2) HepG2 Assay (AID 2283837)
# Outline: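 XTT-based cell number read-out in human HepG2 liver cells carrying transfected reporter units, measured 24 h after chemical dosing. Activity is signal loss versus DMSO baseline.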
# [9] = biological target: frog Thyroid hormone Receptor alpha (TRa), thra-a (gene 397942) (UniProt P15204); assay: ATG_frTRa_XSP2: Attagene TRANS-FACTORIAL Multi-Species (XSP2) HepG2 Assay for frog Thyroid hormone Receptor alpha (TRa) (AID 2283839);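 on AC50: AC50 reflects induction of frog TRa-driven reporter mRNA above DMSO baseline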
# frog Thyroid hormone Receptor alpha (TRa), thra-a (gene 397942), sequence (P15204 whole entry, looked up, the tested form may be a part): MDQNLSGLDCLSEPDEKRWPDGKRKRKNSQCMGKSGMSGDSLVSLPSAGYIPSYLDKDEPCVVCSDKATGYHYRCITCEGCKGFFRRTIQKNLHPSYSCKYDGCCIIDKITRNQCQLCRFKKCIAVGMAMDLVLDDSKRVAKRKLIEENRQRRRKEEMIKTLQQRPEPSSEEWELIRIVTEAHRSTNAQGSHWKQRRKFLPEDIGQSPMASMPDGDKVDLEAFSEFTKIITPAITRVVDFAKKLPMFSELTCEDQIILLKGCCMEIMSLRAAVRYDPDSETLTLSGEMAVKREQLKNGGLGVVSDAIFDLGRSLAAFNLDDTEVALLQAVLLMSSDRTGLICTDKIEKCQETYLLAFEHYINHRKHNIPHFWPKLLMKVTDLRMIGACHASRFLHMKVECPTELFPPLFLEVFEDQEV
# Outline: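 HepG2 cells transiently transfected with multiplexed GAL4-UAS reporter units expressing chimeric frog TRα-Gal4; reporter mRNA read 24 h after dosing by RT-PCR, FAM-labelled primer extension, HpaI digest and capillary electrophoresis. Gain of signal fitted versus DMSO.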
# [10] = biological target: human Thyroid hormone Receptor alpha (TRa), THRA (gene 7067) (UniProt P10827); assay: ATG_hTRa_XSP2: Attagene TRANS-FACTORIAL Multi-Species (XSP2) HepG2 Assay for human Thyroid hormone Receptor alpha (TRa) (AID 2283838)
# human Thyroid hormone Receptor alpha (TRa), THRA (gene 7067), sequence (P10827 whole entry, looked up, the tested form may be a part): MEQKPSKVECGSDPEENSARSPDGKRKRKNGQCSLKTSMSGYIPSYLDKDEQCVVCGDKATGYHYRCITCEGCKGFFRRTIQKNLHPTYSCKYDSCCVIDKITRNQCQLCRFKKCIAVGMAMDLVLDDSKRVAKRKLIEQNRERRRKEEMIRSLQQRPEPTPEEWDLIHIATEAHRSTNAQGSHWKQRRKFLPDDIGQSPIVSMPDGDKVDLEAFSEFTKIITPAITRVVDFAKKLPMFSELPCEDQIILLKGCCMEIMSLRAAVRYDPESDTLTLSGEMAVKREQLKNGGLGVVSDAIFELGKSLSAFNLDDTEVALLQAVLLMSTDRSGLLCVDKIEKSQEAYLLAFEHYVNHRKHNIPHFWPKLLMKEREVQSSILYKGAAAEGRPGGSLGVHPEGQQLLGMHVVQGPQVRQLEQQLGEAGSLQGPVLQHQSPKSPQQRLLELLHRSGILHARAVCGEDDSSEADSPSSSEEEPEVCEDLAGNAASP
# Outline: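 Reporter transcripts were read by RT-PCR with fluorescent primer extension, HpaI digestion and capillary electrophoresis. These came from HepG2 cells carrying multiplexed TRa-Gal4 TRANS constructs, harvested 24 hours after dosing. The medium also held 6-alpha-fluorotestosterone (3 nM) and norgestrel (1.5 nM), and increases were fitted against DMSO.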
compound,measurement,setting,value
Cc1oc(-c2ccccc2)nc1CCOc1ccc(C[C@H](Nc2ccccc2C(=O)c2ccccc2)C(=O)O)cc1,outcome,[1],inactive
same,outcome,[2],inactive
same,outcome,[3],inactive
same,outcome,[4],inactive
CCC(=C(c1ccc(O)cc1)c1ccc(OCCN(C)C)cc1)c1ccccc1,AC50,[5],4.97 µM (active) and 6.16 µM (active)
same,AC50,[6],11.6 µM (active)
same,outcome,[6],inactive
same,outcome,[1],inactive
same,outcome,[7],inactive
same,outcome,[2],inactive
same,outcome,[3],inactive
same,AC50,[8],32.1 µM (active)
same,outcome,[9],inactive
same,outcome,[4],inactive
O=C(O)Cc1cc(I)c(Oc2cc(I)c(O)c(I)c2)c(I)c1,outcome,[5],inactive
same,AC50,[6],123 nM (active) and 54.3 nM (active)
same,outcome,[1],inactive
same,AC50,[7],91.9 nM (active) and 48.7 nM (active)
same,outcome,[2],inactive
same,AC50,[3],45.5 nM (active) and 14.4 nM (active)
same,AC50,[10],75.3 nM (active) and 30.2 nM (active)
same,AC50,[9],86.6 nM (active) and 15.1 nM (active)
same,AC50,[4],38.4 nM (active) and 12.3 nM (active)
C#C[C@]1(O)CC[C@H]2[C@@H]3CCC4=CC(=O)CC[C@@H]4[C@H]3CC[C@@]21C,AC50,[5],529 nM (active)
same,outcome,[1],inactive
same,outcome,[7],inactive
same,outcome,[3],inactive
same,outcome,[9],inactive
same,outcome,[4],inactive
CC[C@H](c1ccc(O)cc1)[C@@H](CC)c1ccc(O)cc1,outcome,[7],inactive
same,outcome,[2],inactive
same,outcome,[3],inactive
same,outcome,[9],inactive
same,outcome,[4],inactive
CCCOC(=O)c1ccc(O)cc1,outcome,[5],inactive
same,outcome,[6],inactive
same,outcome,[1],inactive
same,outcome,[7],inactive
same,outcome,[2],inactive
same,outcome,[3],inactive
same,outcome,[8],inactive
same,outcome,[10],inactive
same,outcome,[9],inactive
same,AC50,[4],100 µM (active)
same,outcome,[4],inactive
c1ccc2c(c1)ccc1ccccc12,outcome,[5],inactive
same,outcome,[1],inactive
same,outcome,[7],inactive
same,outcome,[2],inactive
same,outcome,[3],inactive
same,outcome,[8],inactive
same,outcome,[10],inactive
same,outcome,[9],inactive
same,outcome,[4],inactive
Oc1cc2ccccc2c2ccccc12,outcome,[5],inactive
same,AC50,[6],10.6 µM (active)
same,outcome,[6],inactive
same,AC50,[7],10.6 µM (active)
same,outcome,[7],inactive
same,AC50,[3],33.4 µM (active)
same,AC50,[8],15.7 µM (active)
same,AC50,[10],33.4 µM (active)
same,AC50,[9],33.4 µM (active)
same,outcome,[9],inactive
same,AC50,[4],16.3 µM (active)
CCC(C)(C)C1CCC(O)CC1 (configuration not stated),outcome,[5],inactive
same,outcome,[6],inactive
same,outcome,[7],inactive
same,outcome,[2],inactive
same,outcome,[3],inactive
same,outcome,[10],inactive
same,outcome,[9],inactive
same,outcome,[4],inactive
O=c1c(-c2ccc(O)cc2)coc2cc(O)ccc12,outcome,[6],inactive
same,outcome,[1],inactive
same,outcome,[7],inactive
same,outcome,[2],inactive
same,outcome,[3],inactive
same,outcome,[8],inactive
same,outcome,[10],inactive
same,outcome,[9],inactive
same,outcome,[4],inactive
